PubChem BioAssay (NCI)
The panel holds about 83,000 compounds, 20% with a hit somewhere; the sample as a whole holds those more often.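 A percent growth of 40 corresponds to 60% growth inhibition; 0 means no net growth; -100 means all cells died. Active threshold: below 10.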 Activity calls are given as the source filed them.

What was measured:
Experiment in all cases: NCI-60 one-dose screen, 48 h (100 = growth as untreated, 0 = no growth, -100 = all killed)
Conditions in all cases: 10 µM unless noted
OVCAR-5 ovarian = system: OVCAR-5 ovarian
OVCAR-4 ovarian = system: OVCAR-4 ovarian
SK-OV-3 ovarian = system: SK-OV-3 ovarian
IGROV1 ovarian = system: IGROV1 ovarian
OVCAR-3 ovarian = system: OVCAR-3 ovarian
HS 578T breast = system: HS 578T breast
NCI/ADR-RES ovarian = system: NCI/ADR-RES ovarian
OVCAR-8 ovarian = system: OVCAR-8 ovarian

Measured: growth

CCN(CC)S(=O)(=O)c1cccc(-c2ccc3c(NC(=O)C4CC4)n[nH]c3c2)c1
inactive: OVCAR-5 ovarian 51.6% [6.25 µM] | OVCAR-4 ovarian 18.7% [6.25 µM] | SK-OV-3 ovarian 28.6% [6.25 µM] | IGROV1 ovarian 34.7% [6.25 µM] | OVCAR-3 ovarian 17.3% [6.25 µM] | HS 578T breast 23.8% [6.25 µM] | NCI/ADR-RES ovarian 79.7% [6.25 µM]

O=C(/C=C/c1ccc(Cl)nc1)c1ccc(Cl)cc1Cl
inactive: OVCAR-8 ovarian 95.6% | OVCAR-5 ovarian 91.4% | OVCAR-4 ovarian 87.3% | SK-OV-3 ovarian 106% | IGROV1 ovarian 96.9% | OVCAR-3 ovarian 78.5% | HS 578T breast 110% | NCI/ADR-RES ovarian 102%

CC(C)Sc1nc(NNC(N)=S)c(C#N)c(-c2ccc(F)cc2)n1
inactive: OVCAR-8 ovarian 97.4% | OVCAR-5 ovarian 88.3% | OVCAR-4 ovarian 102% | SK-OV-3 ovarian 83.9% | IGROV1 ovarian 97.1% | OVCAR-3 ovarian 113% | HS 578T breast 101% | NCI/ADR-RES ovarian 99%

CCOc1c(C#N)nnc2c(C#N)c(NC(=O)c3ccccc3)nn12
inactive: OVCAR-5 ovarian 102% | OVCAR-4 ovarian 110% | SK-OV-3 ovarian 97.1% | IGROV1 ovarian 101% | OVCAR-3 ovarian 106% | HS 578T breast 99.8% | NCI/ADR-RES ovarian 100%

Cc1ccc(NS(=O)(=O)c2ccc3c(c2)C(=O)CC(c2ccc(C(=O)C(C)C)cc2)N3)cc1C (centres undefined)
inactive: OVCAR-8 ovarian 73.4% | OVCAR-5 ovarian 80.1% | OVCAR-4 ovarian 62.9% | SK-OV-3 ovarian 74.4% | OVCAR-3 ovarian 74.4% | HS 578T breast 73.2% | NCI/ADR-RES ovarian 56.3%

O=c1c2cc(F)ccc2sc2c(NCCCN3CCCC3)nc3ccccc3c12
inactive: OVCAR-5 ovarian 70.3% | OVCAR-4 ovarian 48.7% | SK-OV-3 ovarian 88.9% | IGROV1 ovarian 15.1% | OVCAR-3 ovarian 29.3% | HS 578T breast 43.8% | NCI/ADR-RES ovarian 67.5%

O=C(CSc1nnc(-c2ccc(NC(=O)c3cccnc3)cc2)o1)N[C@@H](Cc1ccc(O)cc1)C(=O)O
inactive: OVCAR-8 ovarian 99.8% | OVCAR-5 ovarian 106% | OVCAR-4 ovarian 120% | SK-OV-3 ovarian 101% | IGROV1 ovarian 102% | OVCAR-3 ovarian 120% | HS 578T breast 96.9% | NCI/ADR-RES ovarian 104%

Fc1cnc(NC2CC2)nc1-c1cnc2ccc(N3CCOCC3)cn12
active: OVCAR-5 ovarian -4.33% | OVCAR-4 ovarian -1.69% | IGROV1 ovarian 4.44% | OVCAR-3 ovarian 4.44% | HS 578T breast -7.95% | NCI/ADR-RES ovarian 7.33%
inactive: SK-OV-3 ovarian 20.6%

O=c1c2cc(F)ccc2sc2c(NCCN3CCCCC3)nc3ccccc3c12
inactive: OVCAR-8 ovarian 57.6% | OVCAR-5 ovarian 69.3% | OVCAR-4 ovarian 50.7% | SK-OV-3 ovarian 78.8% | IGROV1 ovarian 27.3% | OVCAR-3 ovarian 31.5% | HS 578T breast 56% | NCI/ADR-RES ovarian 67.1%

NC(N)=Nc1nc2ccccc2n2c1nc1ccccc12
inactive: OVCAR-8 ovarian 25.5% | OVCAR-5 ovarian 54.3% | OVCAR-4 ovarian 36% | SK-OV-3 ovarian 32.9% | IGROV1 ovarian 20.3% | OVCAR-3 ovarian 43.3% | HS 578T breast 43.8% | NCI/ADR-RES ovarian 63.1%

NCCCNc1nc2ccccc2c2c(=O)c3cccc(Cl)c3sc12
inactive: OVCAR-5 ovarian 50% | OVCAR-4 ovarian 38.2% | SK-OV-3 ovarian 73% | HS 578T breast 28.1% | NCI/ADR-RES ovarian 29.2%
active: OVCAR-8 ovarian -16.2% | IGROV1 ovarian 7.81% | OVCAR-3 ovarian -51.5%

COc1ccc(-c2nc(SCCC(C)C)nc(N/N=C\c3ccccc3O)c2C#N)cc1
active: OVCAR-4 ovarian 4.04%
inactive: OVCAR-8 ovarian 75.4% | OVCAR-5 ovarian 99.7% | SK-OV-3 ovarian 87.6% | IGROV1 ovarian 86.7% | OVCAR-3 ovarian 78.8% | HS 578T breast 63.2% | NCI/ADR-RES ovarian 84.2%

Cc1ccccc1NC(=O)N/C(N)=N/c1nc(C)c(C)s1
active: OVCAR-3 ovarian -1.03% | NCI/ADR-RES ovarian 9.02%
inactive: OVCAR-8 ovarian 30.8% | OVCAR-5 ovarian 41.4% | OVCAR-4 ovarian 49.7% | SK-OV-3 ovarian 45.2% | IGROV1 ovarian 36.2% | HS 578T breast 23.6%
